# Several values for one entry are separate records, joined by “and”; a condition that tells them apart may be missing. Equal values may be shown once. Records with an inconclusive call do not appear. A call without a number means that no potency is given here. Activity calls are given as the source filed them. Unless noted, the call rests on the fitted dose curve; in most records, active means well fitted curve in the direction sought with a large enough effect in the repeat runs; inconclusive means weak or mixed curves; inactive means no such curve, though single readings can be large; an effect the other way counts as inactive or inconclusive.
# Assays:
# [1] = qHTS assay for small molecule agonists of the p53 signaling pathway (AID 651631; calls by dose curve; further: nearly all actives have a fitted effect of over 15% in size; further: potency means the concentration at half of the fitted maximal effect)
# Summary of the method: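 Agonist mode screen using a stably integrated beta-lactamase gene under p53 response elements in HCT-116 cells. Compound exposure lasts 16 h at 37 °C; fluorescence intensity is measured following 2 h FRET substrate loading.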
# [2] = qHTS assay for small molecules that induce genotoxicity in human embryonic kidney cells expressing luciferase-tagged ATAD5 (AID 651632); further: nearly all actives have a fitted effect of over 15% in size
# Summary of the method: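 HEK293T cells carrying luciferase-tagged ATAD5 were given compound or DMSO vehicle and incubated 16 hr at 37C, 5% CO2. Luciferase activity was read after 30 min at room temperature with Amplite; a rise signals genotoxic stress.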
# [3] = qHTS assay for small molecule agonists of the p53 signaling pathway - cell viability (AID 651633; calls by dose curve;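 further: p53RE-bla HCT reporter cells with a stable beta-lactamase p53 reporter; series mostly up to about 83 µM; nearly all actives have a fitted effect of over 30% in size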)
# Summary of the method: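 p53RE-bla cells were treated with compound for 16 hours at 37 C. Cytotoxicity was then measured as CellTiter-Glo luminescence after 30 min at room temperature.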
# [4] = qHTS assay for small molecules that induce genotoxicity in human embryonic kidney cells expressing luciferase-tagged ATAD5 - cell viability (AID 651634; calls by dose curve; further: nearly all actives have a fitted effect of over 25% in size)
# Summary of the method: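 HEK293T cells carrying luciferase-tagged ATAD5, 2,000 cells/well, exposed to compound for 15.5 hr at 37C. Viability read as live-cell protease activity by CellTiter-Fluor fluorescence after 30 min at 37C.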
# [5] = qHTS assay for small molecule disruptors of the mitochondrial membrane potential - cell viability (AID 720634; calls by dose curve;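 further: human HepG2 liver cancer cells; series mostly up to about 83 µM; nearly all actives have a fitted effect of over 20% in size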)
# Summary of the method: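 HepG2 cells, 2,000 per well, attached overnight, then treated 1 hr at 37 C, 5% CO2. Viability read as ATP by CellTiter-Glo luminescence after 30 min at room temperature. Read in the same wells as the m-MPI membrane-potential dye assay.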
# [6] = qHTS assay for small molecule disruptors of the mitochondrial membrane potential (AID 720635); further: potency means the concentration at half of the fitted maximal effect
# Summary of the method: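 HepG2 cells exposed to compound 1 hr at 37C, then Mito-MPS dye 30 min. Ratio read of aggregate (540/590 nm) versus monomer (490/535 nm) fluorescence.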
# [7] = qHTS assay to test for compound auto fluorescence at 590 nm (red) in HepG2 cells (AID 720674)
# Summary of the method: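 Seeding: 2,000 HepG2 cells/well, MEM/10% FBS, overnight 37 C. Dosing: compound vs DMSO. Incubation: 1 hr, 37 C, 5% CO2. Read: fluorescence 540 ex/590 em, Rose Bengal sodium as red reference.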
# [8] = qHTS assay to test for compound auto fluorescence at 535 nm (green) in HepG2 cells (AID 720675)
# [9] = qHTS assay to test for compound auto fluorescence at 460 nm (blue) in HEK293 cells (AID 720678)
# Summary of the method: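 HEK293 cells (2,000/well, medium with 10% dialyzed FBS) attached 4-5 hr, then exposed to compound overnight at 37C, 5% CO2. Blue fluorescence read at 405/460 nm, with triamterene as reference fluorophore.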
# [10] = qHTS assay to test for compound auto fluorescence at 590 nm (red) in HEK293 cells (AID 720679)
# Summary of the method: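 HEK293 cells (2,000/well, 10% dialyzed FBS) attached 4-5 hr, then dosed with compound or DMSO and incubated overnight at 37C, 5% CO2. Red fluorescence read at 540/590 nm, Rose Bengal sodium as reference fluorophore.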
# [11] = qHTS assay to test for compound auto fluorescence at 535 nm (green) in HEK293 cells (AID 720680)
# [12] = qHTS assay to test for compound auto fluorescence at 535 nm (green) in HEK293 cell free culture (AID 720682)
# Summary of the method: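 No cells present: wells hold DMEM supplemented with 10% FBS, into which compound or vehicle is pinned. Green emission is then recorded (485 nm excitation, 535 nm emission) and scaled to fluorescein.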
# [13] = qHTS assay to test for compound auto fluorescence at 590 nm (red) in HEK293 cell free culture (AID 720683)
# Summary of the method: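 Cell-free wells of DMEM with 10% FBS received compound, and intrinsic fluorescence was read at excitation/emission 540/590 nm. Values expressed as equivalence to Rose Bengal sodium.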
# [14] = qHTS assay to test for compound auto fluorescence at 590 nm (red) in HepG2 cell free culture (AID 720684)
# Summary of the method: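 Compounds are added to culture medium (MEM, 10% FBS) lacking cells, then fluorescence is read at excitation 540 nm, emission 590 nm, with Rose Bengal sodium as the equivalency standard.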
# [15] = qHTS assay to test for compound auto fluorescence at 460 nm (blue) in HepG2 cell free culture (AID 720685)
# Summary of the method: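 Compound (23 nL) or DMSO pinned into cell-free MEM with 10% FBS; blue fluorescence read at 405/460 nm excitation/emission, expressed as auto-fluorescence equivalency to triamterene.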
# [16] = qHTS assay to test for compound auto fluorescence at 535 nm (green) in HepG2 cell free culture (AID 720686)
# [17] = qHTS assay to test for compound auto fluorescence at 460 nm (blue) in HEK293 cell free culture (AID 720681)
# Summary of the method: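 Compounds were added to cell-free DMEM with 10% FBS and fluorescence read directly. The blue channel used 405 nm excitation and 460 nm emission, with triamterene as the reference fluorophore.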
# [18] = qHTS assay to test for compound auto fluorescence at 460 nm (blue) in HepG2 cells (AID 720687)
# Summary of the method: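 HepG2 cells in MEM with 10% FBS, attached overnight at 37 C, were exposed to compound or DMSO for 1 hr at 37 C, 5% CO2. Blue fluorescence was read at 405/460 nm, with triamterene as reference fluorophore.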
# [19] = target: Glucocorticoid receptor (Homo sapiens) (UniProt P04150); test: qHTS assay to identify small molecule agonists of the glucocorticoid receptor (GR) signaling pathway (AID 720691; active means well fitted activation curve with a large enough effect in the signal ratio in the repeat runs, not every such curve was filed as active; the % refers to the signal ratio)
# Summary of the method: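 GR-bla HeLa cells carrying a GRE-driven beta-lactamase reporter, exposed to compounds for 18 h at 37 C. Reporter activation read as fluorescence after 2 h with LiveBLAzer B/G FRET substrate at room temperature.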
# [20] = target: Glucocorticoid receptor (Homo sapiens) (UniProt P04150); test: qHTS assay to identify small molecule antagonists of the glucocorticoid receptor (GR) signaling pathway (AID 720692; active means well fitted inhibition curve with a large enough effect in the signal ratio in the repeat runs, not every such curve was filed as active; the % refers to the signal ratio)
# Summary of the method: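 GR-bla HeLa cells carrying a GRE-driven beta-lactamase reporter received compound after 4 h plating, then dexamethasone (5 nM final). After 18 h at 37C, the FRET substrate was loaded for 2 h at room temperature and fluorescence read.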
# Sequence of Glucocorticoid receptor (Homo sapiens) (P04150 whole entry, looked up): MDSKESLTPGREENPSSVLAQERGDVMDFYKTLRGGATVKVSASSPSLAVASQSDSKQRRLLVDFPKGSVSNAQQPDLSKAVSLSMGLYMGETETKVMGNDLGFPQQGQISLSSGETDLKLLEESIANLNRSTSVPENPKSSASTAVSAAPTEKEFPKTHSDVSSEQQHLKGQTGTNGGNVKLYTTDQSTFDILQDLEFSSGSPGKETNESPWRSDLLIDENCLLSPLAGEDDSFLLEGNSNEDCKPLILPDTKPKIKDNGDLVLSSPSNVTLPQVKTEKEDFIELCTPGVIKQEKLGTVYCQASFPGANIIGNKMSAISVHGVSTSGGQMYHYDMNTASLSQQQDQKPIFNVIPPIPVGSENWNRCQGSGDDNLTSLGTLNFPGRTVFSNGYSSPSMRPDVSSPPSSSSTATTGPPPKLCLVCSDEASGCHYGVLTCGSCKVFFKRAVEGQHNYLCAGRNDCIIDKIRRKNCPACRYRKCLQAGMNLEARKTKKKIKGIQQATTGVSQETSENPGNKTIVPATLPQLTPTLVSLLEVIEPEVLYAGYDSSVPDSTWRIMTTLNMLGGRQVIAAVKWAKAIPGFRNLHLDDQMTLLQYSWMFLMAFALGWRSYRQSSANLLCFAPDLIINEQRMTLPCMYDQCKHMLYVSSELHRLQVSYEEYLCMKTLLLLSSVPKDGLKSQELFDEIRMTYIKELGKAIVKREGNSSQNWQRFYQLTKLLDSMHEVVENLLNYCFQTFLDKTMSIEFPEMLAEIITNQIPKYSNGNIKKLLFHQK
Structure (SMILES),Potency [1],Potency [2],Potency [3],Potency [4],Potency [5],Potency [6],outcome [7],outcome [8],outcome [9],outcome [10],outcome [11],outcome [12],outcome [13],outcome [14],outcome [15],outcome [16],outcome [17],outcome [18],Potency [19],Potency [20]
C1CCNCC1,inactive,inactive,inactive,inactive,inactive,inactive,inactive,inactive,inactive,inactive,inactive,inactive,inactive,inactive,inactive,inactive,–,–,–,–
CN(C)N,inactive,inactive,inactive,inactive,inactive,inactive,inactive,inactive,inactive,inactive,inactive,inactive,inactive,inactive,inactive,inactive,inactive,inactive,inactive,inactive
CC(C)(C#N)C(C)(C)C#N,inactive,inactive,inactive,inactive,inactive,inactive,inactive,inactive,inactive,inactive,inactive,inactive,inactive,inactive,inactive,inactive,–,inactive,–,–
CCOc1cccc(C2(N3CCN(c4ccccc4)CC3)CCC(C)CC2)c1 (configuration not stated),inactive,inactive,–,inactive,inactive,inactive,inactive,inactive,inactive,inactive,inactive,inactive,inactive,inactive,inactive,inactive,inactive,inactive,inactive,inactive
O=C(Cl)OCCOCCOC(=O)Cl,inactive,inactive,inactive,inactive,–,–,inactive,inactive,inactive,inactive,inactive,inactive,inactive,inactive,inactive,–,inactive,inactive,inactive,inactive
CC(C)CCON=O,inactive,inactive,inactive,inactive,inactive,inactive,inactive,inactive,inactive,inactive,inactive,inactive,inactive,inactive,inactive,inactive,inactive,–,inactive,inactive
C=CCOC(=O)C(C)(C)OC(=O)c1cc(-n2c(=O)cc(C(F)(F)F)n(C)c2=O)ccc1Cl,inactive,inactive,inactive,inactive,inactive,–,inactive,inactive,–,inactive,inactive,inactive,inactive,inactive,–,inactive,inactive,inactive,inactive,inactive
OCCSSCCO,inactive,inactive,inactive,–,inactive,–,inactive,inactive,–,inactive,inactive,inactive,inactive,inactive,inactive,inactive,inactive,inactive,inactive,inactive
CN(C)C(=O)Nc1cccc(OC(=O)NC(C)(C)C)c1,inactive,inactive,inactive,–,inactive,inactive,inactive,inactive,–,inactive,inactive,inactive,inactive,inactive,inactive,inactive,–,inactive,inactive,inactive
COc1ccc2c(c1OC)C(=O)O[C@H]2[C@@H]1c2cc3c(cc2CCN1C)OCO3,inactive,inactive,inactive,inactive,inactive,inactive,inactive,inactive,inactive,inactive,inactive,inactive,inactive,inactive,inactive,inactive,inactive,inactive,–,–
OCCCl,inactive,inactive,inactive,inactive,inactive,inactive,inactive,inactive,inactive,inactive,inactive,inactive,inactive,inactive,inactive,–,inactive,–,inactive,inactive
C=CC(=O)NC(C)(C)CC(C)=O,inactive,inactive,inactive,inactive,inactive,–,inactive,inactive,inactive,inactive,inactive,inactive,inactive,inactive,inactive,inactive,inactive,inactive,inactive,–
CCCC[N+](CCCC)(CCCC)CCCC,inactive,inactive,inactive,inactive,inactive,–,inactive,inactive,inactive,inactive,inactive,inactive,inactive,–,inactive,inactive,inactive,–,inactive,–
N#CC(C#N)=Cc1ccc(O)c(O)c1,inactive,inactive,inactive,inactive,inactive,11.9 µM (active),inactive,inactive,–,inactive,inactive,inactive,inactive,inactive,–,inactive,–,–,–,–
CCCCC(CC)CO[N+](=O)[O-] (configuration not stated),inactive,inactive,inactive,–,inactive,inactive,inactive,inactive,inactive,inactive,inactive,inactive,inactive,inactive,inactive,inactive,inactive,–,inactive,inactive
O=C1c2ccccc2C(=O)N1SC(Cl)(Cl)Cl,8.51 µM (active) and 4.33 µM (active),inactive,inactive,–,–,4.79 µM (active) and 7.7 µM (active),inactive,inactive,inactive,inactive,inactive,inactive,inactive,inactive,–,inactive,inactive,inactive,–,–

Structure (SMILES),Potency [1],Potency [2],Potency [3],Potency [4],Potency [5],Potency [6],outcome [7],outcome [8],outcome [9],outcome [10],outcome [11],outcome [12],outcome [13],outcome [14],outcome [15],outcome [16],outcome [17],outcome [18],Potency [19],Potency [20]
CC[N+]1(C)CCCC(OC(=O)C(O)(c2ccccc2)c2ccccc2)C1 (configuration not stated),inactive,inactive,inactive,–,inactive,inactive,inactive,inactive,–,inactive,inactive,inactive,inactive,inactive,–,inactive,inactive,–,inactive,inactive
COc1cc(C[C@@H](C)N)c(OC)cc1Br,inactive,inactive,inactive,inactive,inactive,–,inactive,inactive,inactive,inactive,inactive,inactive,inactive,inactive,inactive,–,–,inactive,–,–
C=C(Cl)Cl,inactive,inactive,inactive,inactive,inactive,inactive,inactive,inactive,inactive,inactive,inactive,inactive,inactive,inactive,inactive,inactive,inactive,–,inactive,inactive
C[C@H]1O[C@H](OC2[C@@H](O)[C@@H](O)C(O)[C@H](O)[C@H]2O)[C@@H](N)C[C@@H]1N=C(N)C(=O)O (some centres not stated),inactive,inactive,inactive,inactive,inactive,inactive,inactive,inactive,inactive,inactive,inactive,inactive,inactive,inactive,–,inactive,inactive,inactive,inactive,inactive
CC(C)(c1ccccc1)c1cc(-n2nc3ccccc3n2)c(O)c(C(C)(C)c2ccccc2)c1,inactive,inactive,inactive,inactive,inactive,–,inactive,inactive,–,inactive,inactive,inactive,inactive,inactive,inactive,inactive,inactive,inactive,inactive,inactive
CC(Cl)C(=O)O (configuration not stated),inactive,inactive,inactive,inactive,inactive,–,inactive,inactive,inactive,inactive,inactive,inactive,inactive,inactive,inactive,inactive,–,–,–,–
Cc1ccc2c(C)cccc2c1,inactive,inactive,inactive,inactive,inactive,–,inactive,inactive,inactive,inactive,inactive,inactive,inactive,inactive,inactive,inactive,–,inactive,inactive,–
COC(=O)C1(O)c2ccccc2-c2ccccc21,inactive,inactive,inactive,inactive,inactive,–,inactive,inactive,–,inactive,inactive,inactive,inactive,inactive,inactive,inactive,inactive,inactive,inactive,inactive
CCN(C(C)=O)c1cccc(-c2ccnc3c(C#N)cnn23)c1,inactive,inactive,inactive,–,inactive,–,inactive,inactive,inactive,inactive,inactive,inactive,inactive,–,inactive,inactive,–,inactive,–,–
CCCCC1C(=O)NC(=O)N(C2CCCCC2)C1=O (configuration not stated),inactive,inactive,inactive,inactive,inactive,inactive,inactive,inactive,inactive,inactive,inactive,inactive,inactive,inactive,inactive,inactive,inactive,inactive,inactive,inactive
Cc1nc2ccccc2c(=O)n1-c1ccccc1Cl,inactive,inactive,inactive,inactive,inactive,–,inactive,inactive,inactive,inactive,inactive,inactive,inactive,inactive,inactive,–,inactive,inactive,inactive,inactive
CC(C)c1ccc(OP(=O)(Oc2ccc(C(C)C)cc2)Oc2ccc(C(C)C)cc2)cc1,inactive,inactive,inactive,inactive,–,–,inactive,inactive,–,inactive,inactive,inactive,inactive,inactive,inactive,inactive,inactive,inactive,inactive,–
CCCC[N+]1(C)[C@@H]2CC(OC(=O)[C@H](CO)c3ccccc3)C[C@H]1[C@@H]1O[C@@H]12 (some centres not stated),inactive,inactive,inactive,inactive,inactive,inactive,inactive,inactive,inactive,inactive,inactive,inactive,inactive,inactive,inactive,–,inactive,inactive,inactive,inactive
Nc1cc(Cl)cc(C(=O)O)c1Cl,inactive,inactive,inactive,–,inactive,inactive,inactive,inactive,inactive,inactive,inactive,inactive,inactive,–,inactive,inactive,inactive,–,–,–
CCOP(=S)(OCC)SCSc1cc(Cl)ccc1Cl,inactive,inactive,inactive,inactive,inactive,–,inactive,inactive,inactive,inactive,inactive,inactive,inactive,–,inactive,inactive,inactive,inactive,inactive,–
